# Screening results deposited in PubChem BioAssay by National Center for Advancing Translational Sciences (NCATS).
# A selection: hits, their analogues and other compounds. The true share with any hit is near 10%.
# LMNA splice mod – modulators of lamin A splicing. HeLa LMNA splicing GFP/RFP minigene ratio, 48 h. Potency, µM (titrated, usually from 46.1 µM), for inactives: at the highest dose ratio change, negative = inhibition, hits mostly inhibitors. hit rate 0.01% among 200,000. AID 1487; active means well fitted inhibition curve with a large enough effect in the signal ratio, with a control signal flat, not every such curve was filed as active; inconclusive means small, poorly fitted or top-dose-only effect, or effect the other way, or a change in a side signal; the % refers to the signal ratio; further: potency means the concentration at half of the fitted maximal effect
#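 Read-out is the ratio of GFP to DsRed2 object intensity, acquired by 488 nm laser-scanning cytometry on HeLa lamin A-EGFP minigene reporter cells. Compound incubation 48 hrs at 37 °C in Opti-MEM with 2% FBS; DMSO 0.5% final.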
# ALDH1A1 inh – ALDH1A1 (human) enzyme inhibition; Purified ALDH1A1, NADH fluorescence, propionaldehyde substrate; Potency, µM (top dose mostly 75.3 µM), for the others: at the top dose activity, negative = inhibition, usual class: inhibitors; hit rate 7.3% among 220,000;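 further: potency means the concentration at half of the fitted maximal effect; plate controls were no enzyme wells and a reference inhibitor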
# Target sequence (P00352 whole entry, looked up): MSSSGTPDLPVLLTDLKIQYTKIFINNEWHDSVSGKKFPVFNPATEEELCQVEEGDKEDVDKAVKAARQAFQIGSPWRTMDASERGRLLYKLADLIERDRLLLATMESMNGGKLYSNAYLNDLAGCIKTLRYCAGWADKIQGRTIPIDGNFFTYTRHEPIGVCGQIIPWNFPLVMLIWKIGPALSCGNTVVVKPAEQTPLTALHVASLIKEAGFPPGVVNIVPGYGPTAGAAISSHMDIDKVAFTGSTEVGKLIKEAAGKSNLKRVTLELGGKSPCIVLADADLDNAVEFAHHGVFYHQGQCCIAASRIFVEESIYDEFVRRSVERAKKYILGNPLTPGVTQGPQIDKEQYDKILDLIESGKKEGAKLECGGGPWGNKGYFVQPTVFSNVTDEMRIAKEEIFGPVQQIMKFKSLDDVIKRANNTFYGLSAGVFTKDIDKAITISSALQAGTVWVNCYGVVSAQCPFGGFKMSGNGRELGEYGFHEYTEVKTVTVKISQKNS
# PNC assembly inh – inhibitors of perinucleolar compartment assembly; activity change (PNC), negative = inhibition, % at 10 µM; hit rate 3.1% among 140,000; PC3M PTB-GFP, PNC prevalence imaging, 16 h; hits give low values;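 active means readout at or below -70, meaning at least 70% loss of cells showing the perinucleolar compartment, a nuclear body marking cancer cells; inconclusive means readout between -30 and a set limit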;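 further: plate controls were DMSO wells for no effect and camptothecin positive control wells for full effect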
#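 Compounds are pinned in duplicate onto adhered PC3M cells stably expressing GFP-tagged PTB and incubated 16 h at 37 C. Cells are then fixed, nuclei stained with Hoechst, and PNC-positive cells counted.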
# HPGD inh – inhibitors of human 15-hydroxyprostaglandin dehydrogenase (HPGD); P15428; Potency, µM, for the others: top-dose activity change, negative = inhibition, hits mostly inhibitors; purified HPGD, NADH fluorescence kinetic, PGE2 substrate; hit rate 4.3% among 150,000; further: potency means the concentration at half of the fitted maximal effect
#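 20 nM HPGD preincubated 15 min at room temperature with compound in 50 mM Tris-HCl pH 8, 0.01% Tween 20. Started with 1 mM NAD+ and 30 uM prostaglandin E2; NADH fluorescence (360/450 nm) read 5 times over 30-s intervals, last minus first.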
# Luc counter – blocks Kinase-Glo luciferase, a counter-screen artifact; Q27757; Kinase-Glo luciferase, ATP luminescence, 8 min; Potency, µM (titrated, usually from 38.3 µM), for inactives: top-dose activity change, negative = inhibition, hits mostly inhibitors; hit rate 0.28% among 200,000; AID 1379; active means well fitted inhibition curve with a large enough effect; inconclusive means small, poorly fitted or top-dose-only effect; further: potency means the concentration at half of the fitted maximal effect; nearly all actives have a fitted effect of over 60% in size
#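 Compound is pinned into ATP-containing buffer (10 uM ATP, imidazole pH 7.2, 7 mM MgCl2). Kinase-Glo luciferase reagent is then added. Light output is recorded following an 8-min room-temperature incubation.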
# Starred values were filed as active, the others as inactive; u = inconclusive; x = no result shown; [ ] = another dose, or the depositor's remark. Unless noted, the call rests on the fitted dose curve; in most records, active means well fitted inhibition curve with a large enough effect (not every such curve was filed as active); inconclusive means small, poorly fitted or top-dose-only effect, or another doubt; inactive means no such curve, though single readings can be large or run the other way. Unless noted, on the % scale 0 is the no-effect control and ±100 the full control effect.
SMILES,LMNA splice mod,ALDH1A1 inh,PNC assembly inh,HPGD inh,Luc counter
CSc1nc(C)c(Cl)c(C)c1C#N,-1%,14%,u,-2%,-1%
COc1cc2c(cc1OC)[C@H](C)N(CC1C(=O)O[C@@H]3C[C@@]4(C)CCC[C@H](C)[C@@]45OC5[C@H]13)CC2 (some centres undefined),x,-3%,x,-2%,2%
O=C(CN1C(=O)c2cccc3cccc(c23)C1=O)N1CCN(c2ccccn2)CC1,5%,12%,-104*,-2%,-2%
CC(=O)c1ccc(NC(=O)CSc2ccc3nc(-c4ccccc4)cn3n2)cc1,-8%[46 µM],x,x,x,x
O=C(C1=C[C@H](c2ccccc2)C[C@H](OCc2ccc(CO)cc2)O1)N1CCN(Cc2ccccc2)CC1,x,14µM*,x,x,x
CN(C)S(=O)(=O)c1ccc(N2CCCC2)c(C(=O)N2CCN(c3ccc([N+](=O)[O-])cc3)CC2)c1,-18%[46 µM],14µM*,x,x,5%
CC(C)(C)c1ccc(OC(=O)c2ccc3nsnc3c2)cc1,-1%,-18%,u,-29%,-5%
COc1c(O)cccc1O,x,6%,x,-9%,1%
CSCCC(N)C(=O)O (centres undefined),u,7%,x,0%,1%[39.9 µM]
CCn1c(-c2csc(-c3ccccc3)n2)n[nH]c1=S,u,u,-12,u,-4%
c1ccc(Nc2nc3ccccc3[nH]2)nc1,10%,u,u,32µM*,-6%
O=C(CCOc1ccccc1)Nc1ccc(S(=O)(=O)N2CCCC2)cc1,-2%,22µM*,11,-9%,-2%
CC(Oc1ccc(Br)cc1)C(=O)NCc1cccnc1 (centres undefined),x,6%,x,-3%,-1%
O=C(Oc1ccccc1)N1CCC2(CC1)CCN(c1ccccc1)CC2,x,u,x,-6%,1%
COc1ccc(NS(=O)(=O)c2cc(NC(=O)CC3CCCC3)ccc2N2CCOCC2)cc1,3%[46 µM],3.2µM*,x,x,4%
CC(C)Cn1c(-c2ccc(F)cc2)n[nH]c1=S,-15%,u,-13,28µM*,-1%
Cc1cccc(CCNC(=O)C2CCC(CNS(=O)(=O)c3ccccc3)CC2)c1 (centres undefined),5%[46 µM],x,x,x,x
CC(=O)Nc1nonc1-c1nnc(SCC(=O)Nc2c(C)cccc2C)n1-c1ccccc1,19%[46 µM],x,x,x,x
CCN(CC)S(=O)(=O)c1ccc(C)c(NC(=S)NNC(=O)C2CC2)c1,-1%,8.9µM*,u,-18%,-3%
Cc1ccc2c(c1)CC(C)N2S(=O)(=O)c1nnc(NC(=O)c2ccccc2F)s1 (centres undefined),5%[46 µM],x,x,x,x
Cc1ccc(NC(=O)c2cnc(SCC(=O)N3CCCc4ccccc43)n(C)c2=O)cc1C,-6%[46 µM],x,x,x,x
Cc1ccc(N=Nc2c(=O)[nH]n3c(=O)cc(C)[nH]c23)cc1,-12%,u,u,20µM*,u
O=C(Nc1ccc([N+](=O)[O-])cc1)Nc1ccc(OC(F)F)c(Cl)c1,u,-1%,-113*,-4%,0%
O=C(c1ccccc1)c1ccc2nc(Nc3ccccc3Cl)c3nncn3c2c1,-7%[46 µM],x,x,x,x
C/C(Cn1cnc([N+](=O)[O-])n1)=N\NC(=O)c1ccccc1O,-8%[46 µM],13%,x,x,-1%
SMILES,LMNA splice mod,ALDH1A1 inh,PNC assembly inh,HPGD inh,Luc counter
C/C(=N\NC(=O)c1ccc(NS(=O)(=O)c2cccs2)cc1)c1cccs1,8%[46 µM],4%,x,x,2%
CN(C)c1nc(-c2ccc3c(c2)OCO3)nc2ccccc12,u,-5%,x,x,x
COCCNC(=O)C(C)OC(=O)c1nsc(Cl)c1Cl (centres undefined),4%,6%,21,-2%,-2%
CCC(=O)Nc1cnc(NC(=O)c2cccc(F)c2)cc1C,-3%,3%,-100*,-14%,-10%
CCOC(=O)c1ccccc1NC(=O)Cn1ccn2nc(-c3ccc(OCC)cc3)cc2c1=O,2%[46 µM],x,x,x,x
COc1ccc2nc(NC(=O)CSc3ccccc3)sc2c1,u,28µM*,u,-29%,3%
CC(C)c1nc(SCC(=O)N2CCN(c3ccccc3)CC2)c2c(=O)n(C)c(=O)n(C)c2n1,-7%,-7%,u,-7%,1%
Cc1ccc(Cn2c(O)c(N=NC(=S)Nc3ccccc3F)c3cc(S(=O)(=O)N4CCOCC4)ccc32)cc1,13%[46 µM],u,x,x,0%
CN(C)c1ccc(NC(=O)/C=C/c2c(Cl)cccc2Cl)cc1,u,u,-93*,-8%,-1%
Cc1nn2cc(-c3ccccc3)nc2s1,-2%,5%,20,-6%,-16%
